# D2 ag-1 – D2 dopamine receptor (human) agonism; activation, % at 2 µM; HEK293 T-REx D2 cells, calcium flux agonist mode; P14416; 340,000 compounds, 0.53% hits;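 active = activation over 3 SD above normal in the single-dose calcium agonist read, cut at about 30% in these data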
# Target sequence (P14416 whole entry, looked up): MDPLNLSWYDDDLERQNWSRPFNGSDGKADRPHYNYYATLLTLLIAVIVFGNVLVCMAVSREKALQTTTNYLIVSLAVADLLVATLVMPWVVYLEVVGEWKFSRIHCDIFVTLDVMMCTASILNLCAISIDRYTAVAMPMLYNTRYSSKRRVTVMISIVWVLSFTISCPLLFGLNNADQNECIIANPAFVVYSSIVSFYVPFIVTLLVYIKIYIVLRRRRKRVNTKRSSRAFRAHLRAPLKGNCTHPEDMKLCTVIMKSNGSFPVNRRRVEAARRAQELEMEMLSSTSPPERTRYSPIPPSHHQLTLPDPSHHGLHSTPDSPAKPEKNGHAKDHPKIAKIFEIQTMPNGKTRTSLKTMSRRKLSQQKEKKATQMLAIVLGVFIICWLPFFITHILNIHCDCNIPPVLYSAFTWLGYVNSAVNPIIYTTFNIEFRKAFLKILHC
#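 Agonism scored from kinetic calcium signal (1 read/sec, 180 s) following compound pin transfer, after a 10 s baseline. Cells: HEK293 Trex line expressing inducible D2 receptor coupled to calcium, dye-loaded after overnight culture at 30 C.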
# D2 PAM-1 – D2 dopamine receptor (human) potentiation. P14416. 340,000 compounds, 0.34% hits. AID 485347. potentiation, % at 10 µM. HEK293 T-REx D2, calcium flux, EC20 dopamine potentiation;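 active = potentiation over 3 SD above the plate norm, cut at about 30% in these data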
#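 Primary screen. Calcium kinetics in induced HEK293 T-REx D2 cells: compound pre-addition 180 s, EC20 dopamine, 180 s more.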
# D2 ag-2 – agonists of human D2 dopamine receptor (beta-arrestin); DiscoveRx PathHunter D2 beta-arrestin, luminescence, 90 min; 100% = 57 uM dopamine signal; 360,000 compounds, 0.084% hits; P14416; activation, % (concentration not given with the values); in the data active = activation above about 40%; inconclusive = between about 15% and that limit
#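 DiscoveRx PathHunter D2 beta-arrestin cells (2,100/well) attached overnight, then compound-stimulated 90 min at 37 C in HBSS/10 mM HEPES/0.1% Tween-20 buffer; beta-galactosidase complementation read by luminescence after 1 h at ambient temperature. Dopamine 57 uM final (EC100) as control.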
# D2 PAM-2 – human D2 receptor positive allosteric modulation; P14416; DiscoveRx D2 beta-arrestin cells, luminescence, 90 min; 100% = 57 uM dopamine signal; potentiation, % (concentration not given with the values); 360,000 compounds, 0.23% hits; in the data active = potentiation above about 50%; inconclusive = mostly about 30% to 49%
#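 D2 cells co-treated with compound plus 50 nM dopamine (EC20) for 90 min at 37 deg C to detect potentiation. Beta-arrestin recruitment was read as enzyme-fragment luminescence after 1 h at ambient temperature. Full response was set by 57 uM dopamine.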
# D2 antagonist – D2 dopamine receptor (human) antagonism | inhibition, % at 10 µM | HEK293 TREx D2 cells, calcium flux, dopamine EC80 | 340,000 compounds, 2% hits | P14416; in the data active = inhibition above about 30%; inactive = below that, where a call was filed
#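 Inhibition of EC80 dopamine-driven calcium flux, recorded kinetically, defines activity here; cells are a tetracycline-induced HEK293 T-REx line expressing force-coupled D2.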
# Hits are given with their value; 0 = inactive; ? = inconclusive; - = no result shown. Compounds with a hit are over-represented: about 2.4% of the library has one in this group of screens.
SMILES,D2 ag-1,D2 PAM-1,D2 ag-2,D2 PAM-2,D2 antagonist
O=C(c1cc(-c2ccc(Br)cc2)n[nH]1)N1CCN(S(=O)(=O)c2ccc(Br)s2)CC1,0,0,-,-,-
CCOc1ccc(CCNC(=O)CSc2nc3ccccc3nc2Cc2ccc(C)cc2)cc1OCC,0,0,-,-,-
C=CCn1c(COc2ccccc2)nnc1SCC(=O)O,0,33,0,0,0
CCOC1=C2[C@@H](CN(S(=O)(=O)c3ccc(C)cc3)[C@H]2c2ccccc2Cl)[C@H]2C(=O)N(C)C(=O)[C@H]2C1,-,-,0,0,-
CCC(C)Sc1c(C(C)C)cnc2c1c(=O)n(C)c(=O)n2C (stereo not given),0,0,-,-,-
COc1ccccc1Cn1c(CNS(=O)(=O)c2ccccc2Cl)nc2cccnc21,-,0,-,-,-
O=C(CSc1ncc(-c2ccccc2)[nH]1)Nc1cccc(C(F)(F)F)c1,0,0,-,-,-
COc1cccc(NC(=O)[C@H](Cc2ccccc2)NC(=O)[C@@H]2Cc3ccccc3CN2)c1,0,0,0,0,35
COc1ccc(OC)c(C(=O)NC(CC(N)=O)c2ccc(N3CCN(c4ccccn4)CC3)c([N+](=O)[O-])c2)c1 (stereo not given),0,0,0,0,32
CCC(C)c1ccccc1OCCCNC1CCCC1 (stereo not given),0,0,0,0,78
COc1ccc(C(CC(=O)Nc2cc(Cl)c(OC)cc2OC)N2Cc3ccccc3C2=O)cc1 (stereo not given),0,0,-,-,-
CC1(C)CC(=O)N(CC(=O)NC2CCCC2)c2ccccc2S1(=O)=O,0,0,0,0,0
Cc1ccc(Nc2ncc(C(=O)Nc3ccc(F)cc3F)c3ccccc23)cc1Cl,0,0,-,-,-
COc1ccccc1C(=O)NNC(=O)c1ccc2ccccc2c1,0,0,0,66.9,0
COc1ccc(C)cc1Nc1nc2c(S(=O)(=O)c3cccc(Cl)c3)nnn2c2ccsc12,0,0,-,-,-
Cc1ccc(NC(=O)CCN2C(=O)NC3(CCCC3)C2=O)c(C)c1,0,0,0,0,51
CC(C)(C)NC(=O)C(c1ccncc1)N(C(=O)c1csnn1)c1ccccc1 (stereo not given),0,0,0,0,0
Cc1ccc(S(=O)(=O)N(C)C)cc1NC(=O)CSc1nc2ccccc2[nH]1,0,0,0,0,31
O=C(CCCCCn1c(=O)[nH]c2ccccc2c1=O)N1CCN(c2ccc(Cl)cc2)CC1,0,0,-,-,-
COc1ccc(S(=O)(=O)NCc2cccnc2)cc1Br,0,0,0,60,0
CC(C)(C)c1ccc(NC(=O)Cn2cnc3cc([N+](=O)[O-])ccc3c2=O)cc1,0,0,?,0,0
CCN(Cc1nc(-c2ccc(OC)c(OC)c2)no1)C(=O)c1ccc2c(c1)OCO2,0,0,0,0,37
Cc1sc2ncn(CC(=O)Nc3ccc(F)cc3F)c(=O)c2c1S(=O)(=O)N1CCC(C)CC1,0,0,-,-,-
Cc1cccc2sc(NC(=O)C3CCCO3)nc12 (stereo not given),0,0,0,0,31.9
CCN1CCN(c2nc3ccccn3c(=O)c2/C=C(\C#N)S(=O)(=O)c2ccccc2)CC1,0,0,0,0,33.6
SMILES,D2 ag-1,D2 PAM-1,D2 ag-2,D2 PAM-2,D2 antagonist
CCN(C(=O)CSc1nc2ccc(O)cc2c(=O)n1-c1ccc(OC)c(OC)c1)C1CCS(=O)(=O)C1 (stereo not given),0,0,0,0,43
CCCOc1ccc(-c2c(C(=O)N/N=C/c3ccc(C)o3)nnn2-c2nonc2N)cc1,0,90,0,0,0
Cc1ccc(S(=O)(=O)Oc2ccccc2N2C(=O)C3CC=CCC3C2=O)cc1 (stereo not given),0,0,0,0,40
CC(C)CSc1nnc2c3ccccc3n(C)c2n1,-,0,0,0,-
Cc1ccc(C(=O)Nc2ccc(C(F)(F)F)n(C)c2=O)cc1,0,32,0,0,0
CCC(C)c1ccccc1N1CC(C(=O)N2CCN(S(=O)(=O)c3cccc([N+](=O)[O-])c3)CC2)CC1=O (stereo not given),0,0,0,0,36
COc1ccc(OC)c(-c2cc(C(=O)NCc3ccc(Cl)cc3)no2)c1,0,0,0,0,62
Cc1ccc2nc(-c3cccnc3SCC(=O)N3c4ccccc4CC3C)[nH]c2c1 (stereo not given),0,0,0,0,0
CCOC(=O)C1CCCN(C(=O)c2cc(-c3ccc(F)cc3)nc3ccccc23)C1 (stereo not given),0,0,0,0,47.3
CC(=O)c1cccc(S(=O)(=O)N2CCC(C(=O)OC3CCOC3=O)CC2)c1 (stereo not given),0,0,0,0,43
COc1ccc(Cn2c(C)nc3c(c2=O)c2nc4ccccc4nc2n3Cc2ccco2)cc1,-,-,0,0,-
CCCn1c(Nc2nc3ccccc3n2C)nc2ccccc21,0,0,0,0,0
COc1cc2c(C#CCCO)c(-c3ccsc3)oc(=O)c2cc1OC,-,-,0,0,-
CC(=O)c1ccc(NC(=O)c2ccc3nc(-c4ccco4)c(-c4ccco4)nc3c2)cc1,-,-,0,76.1,-
Cc1cccc(CN2CCc3c([nH]c4ccccc34)C2)c1,0,0,0,0,56.2
COc1ccc(CCN2C(=O)c3[nH]nc(-c4ccccc4O)c3C2c2cccc(OC)c2)cc1 (stereo not given),0,0,-,-,-
CC(C)c1nnc(N2C(=O)C(O)=C(C(=O)c3cccs3)C2c2ccccc2)s1 (stereo not given),166,0,0,0,48
Cc1cc(C)c(NC(=O)Cc2csc(C)n2)c(Cl)c1,0,0,-,-,-
Cc1ccc(S(=O)(=O)N(C)C)cc1NC(=S)NC(C)CCC(C)C (stereo not given),0,0,0,0,77
CCCN(CCC)CCCNC(=S)Nc1ccc2nc(N3CCCC3)cc(C)c2c1,0,0,0,0,0
Cc1c(Cl)cccc1NC(=O)N1CCN(Cc2cc(=O)n3nc(-c4ccccc4F)sc3n2)CC1,-,0,-,-,-
Cc1nn(-c2ccc(F)cc2)c(-n2cccc2)c1C(=O)NCCc1ccc(Cl)cc1,0,0,-,-,-
CCN(CCO)C(=S)Nc1cc(S(=O)(=O)N(C)C)ccc1C,0,0,0,0,50.6
CCCCN(C)CCCNC(=O)C1CCN(c2nc3ccc(CC)cc3s2)CC1,0,0,-,-,-
OCC(CO)(CO)N=Cc1c(O)ccc2ccccc12,0,0,0,50,0
SMILES,D2 ag-1,D2 PAM-1,D2 ag-2,D2 PAM-2,D2 antagonist
CC(C)c1nc2n(n1)C1(CCCCC1)[C@@H]1CCCC[C@@H]1N2,0,0,-,-,-
Clc1ccc(CN2CCC(c3nc4ccc(Cl)cc4[nH]3)CC2)cc1,0,0,0,0,82
COc1ccc(Cl)cc1NC(=O)CSc1nc2c(oc3ccccc32)c(=O)n1Cc1ccco1,-,0,-,-,-
O=C(C1CC1)N1CCN=C1SCc1ccccc1Cl,0,0,0,0,35
COc1ccccc1NS(=O)(=O)c1cc(C(=O)NC2CCN(Cc3ccccc3)CC2)ccc1C,-,-,0,0,-
CC(C)CCOC(=O)C1C2C=CC3(CN(Cc4cccs4)C(=O)C13)O2 (stereo not given),0,0,0,0,33.2
COCCCNC(=O)c1sc2nc(C)c(C(=O)Nc3ccc(C)cc3C)c(-c3ccccc3Cl)c2c1N,0,0,-,-,-
Fc1ccc(C2=NN(c3ccccc3)C(c3ccco3)C2)cc1 (stereo not given),0,0,0,0,0
